Hit rate of the full screen: of about 390,000 compounds, about 4,000 (1%) were called active. About 4% were inconclusive and are not listed. Calls come from the whole dose curve; as a rule, active = well fitted inhibition curve with a large enough effect; inconclusive = small, poorly fitted or top-dose-only effect; inactive = no such curve, though single readings can be large or run the other way. Many of the other results were omitted from the sample, so actives are more common in it than they were.
Target: Thioredoxin reductase 1, cytoplasmic (Rattus norvegicus) (UniProt O89049)
Test: qHTS Assay for Inhibitors of Mammalian Selenoprotein Thioredoxin Reductase 1 (TrxR1): qHTS; note: nearly all actives have a fitted effect of over 65% in size
Settings: recombinant rTrxR1, NADPH fluorescence consumption, selenite substrate; series mostly up to 114 µM
Method in brief: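 Rat TrxR1 (90 nM in the dispensed reagent) was pre-reduced with 400 uM NADPH for 5 min at room temperature, then incubated with compound for 15 min. After 400 uM selenite was added, NADPH fluorescence (Ex 340/Em 450 nm) was followed for 8 min.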
% is set by controls: 0 for no effect and ±100 for the full control effect; potency is the fitted concentration of half-maximal effect.

Sequence of Thioredoxin reductase 1, cytoplasmic (Rattus norvegicus) (O89049 whole entry, looked up): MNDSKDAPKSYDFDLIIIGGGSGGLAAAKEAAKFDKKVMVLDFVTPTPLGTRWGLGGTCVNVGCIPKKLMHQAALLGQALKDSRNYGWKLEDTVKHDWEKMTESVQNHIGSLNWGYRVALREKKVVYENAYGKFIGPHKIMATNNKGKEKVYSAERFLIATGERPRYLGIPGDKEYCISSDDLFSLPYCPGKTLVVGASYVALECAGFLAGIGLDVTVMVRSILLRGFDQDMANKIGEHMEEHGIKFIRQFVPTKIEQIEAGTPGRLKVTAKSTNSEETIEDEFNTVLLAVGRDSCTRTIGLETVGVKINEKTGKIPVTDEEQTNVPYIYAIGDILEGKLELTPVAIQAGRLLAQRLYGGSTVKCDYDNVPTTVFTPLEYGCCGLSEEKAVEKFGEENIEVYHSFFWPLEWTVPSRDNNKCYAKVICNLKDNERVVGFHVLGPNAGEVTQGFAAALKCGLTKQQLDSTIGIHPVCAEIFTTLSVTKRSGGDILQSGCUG

Potency, inactive:
Cc1ccc(OCC(=O)c2cc(C)n(Cc3ccco3)c2C)c([N+](=O)[O-])n1, Cc1cccc(Cn2c(=O)n(CCC(=O)NCCc3ccc(Cl)cc3)c(=O)c3sccc32)c1, CCCCNC(=O)CN1C(=O)NC(Cc2ccccc2)(Cc2ccccc2)C1=O, CCOC(=O)c1cnc2nc(SCc3ccccc3Cl)[nH]n2c1=O, CCCC(NC(=O)c1ccco1)c1nc2ccccc2[nH]1 (configuration not stated), O=C(NCCCN1CCOCC1)c1ccccc1NS(=O)(=O)c1ccc(F)cc1, COc1ccc(CNC(=O)c2cc3c(=O)[nH]c4ccc(C)cc4c3s2)c(OC)c1, Cc1[nH]c2ccccc2c1C(=O)C(=O)N(C)c1ccccc1, COC(=O)c1c(NC(=O)CCCOc2ccccc2)sc2c1CCC(C)C2 (configuration not stated), COc1ccc(CCNc2nc(-c3ccc(F)cc3)cc(C(F)(F)F)n2)cc1OC, O=C(CNS(=O)(=O)c1cccs1)N1CCN(c2ccccc2Cl)CC1, C=CC1(C)CC(=O)C2(O)C(C)(O1)C(OC(C)=O)C(O)C1C(C)(C)CCC(O)C12C (configuration not stated), Oc1ccc(Br)cc1C1C=C(c2ccc3c(c2)OCO3)NC(c2ccc(Cl)cc2)N1 (configuration not stated), Cc1cc2nn(-c3ccc(Cl)cc3)nc2cc1NC(=O)C(C)C, O=C(NCc1ccccc1)C(=O)NCC(c1ccco1)S(=O)(=O)c1ccc(Cl)cc1 (configuration not stated), CCOC(=O)Nc1ccc(S(=O)(=O)N(C)C(C)C)cc1, COc1cccc(C2C(C(=O)Nc3ccc(C)cc3C)=C(C)Nc3c(C(=O)Nc4ccccc4)cnn32)c1 (configuration not stated), COc1cc(Cl)c(C)cc1NC(=O)CCc1nc2cccnc2n1Cc1cccs1, CCCCCCCC(=O)NC(Nc1ccccc1OC)C(Cl)(Cl)Cl (configuration not stated), CC(C)c1ccc(S(=O)(=O)Nc2ccc(O)c(Sc3nc4ccccc4s3)c2)cc1, CC1CN(C(=O)N2CCC(C(=O)NCc3ccco3)CC2)c2cc(Cl)ccc2O1 (configuration not stated), CCOc1ccc(-c2ccc(SCC(=O)N3CCOCC3)nn2)cc1, COc1ccccc1/C=C/C(=O)NC(=S)N1CCOCC1, CN1C(=O)c2ccccc2Sc2ccc(NC(=O)Cc3ccc(Cl)cc3)cc21, CCn1c(CNc2ccc(OC)cc2)nnc1SCC(=O)c1ccc(OC)cc1, COc1ccc(Cl)cc1NC(=O)CSc1nc(-c2cccs2)cc(C(F)(F)F)n1, Cc1ccc2nc(NC(=O)c3nc(SCc4ccccc4F)ncc3Cl)sc2c1, Cc1ccc(C)c(NC(=O)C2Cc3ccccc3CN2C(=O)OCc2ccccc2)c1 (configuration not stated), COc1ccc2c(c1)CCc1c(C(=O)Nc3cc(C)ccc3O)noc1-2, O=C(NC1CC(=O)N(c2ccc(Cl)cc2)C1)C1CCCC1 (configuration not stated), NC(=O)Nc1ccc(/C=C/c2ccnc3ccccc23)cc1, CSc1ncc(Cl)c(C(=O)Nc2ccc(S(=O)(=O)N3CCCC(C)C3)cc2)n1 (configuration not stated), CCN(c1ccc(Cl)cc1)S(=O)(=O)c1nnc(NC(=O)c2ccco2)s1, C/C=C(\C)C(=O)N1CC2(CC(c3cccc(NC(=O)CCCCC)c3)=NO2)C[C@@H]1C(N)=O (some centres not stated), O=C(Nc1nsc(-c2ccccc2)n1)c1ccncc1, O=S(=O)(NCCCN1CCOCC1)c1ccc(F)c(Cl)c1, O=C(CSc1nnc(CNC(=O)c2ccccc2)n1-c1ccc(F)cc1)Nc1ccccc1F, Cc1csc(NCC(=O)c2c[nH]c3ccccc23)n1, C=CC1=C(C(=O)O)N2C(=O)[C@@H](NC(=O)/C(=N/OCC(=O)O)c3csc(N)n3)[C@H]2SC1, CCC(=O)Nc1ccc2nc(SCC(=O)N3CCc4ccccc43)sc2c1, Cc1noc(/C=C/N(C)C)c1S(=O)(=O)N1CCCC(C(=O)Nc2cccc(F)c2)C1 (configuration not stated), CC(C)(C)N1CC(c2nc3ccccc3n2Cc2ccc(F)cc2)CC1=O (configuration not stated), Cc1cccc(-n2ccnc2SCC(=O)Nc2cccc3ccccc23)c1C, COc1cccc(N2CC(NC(=O)/C=C\c3ccccc3)CC2=O)c1 (configuration not stated), Cc1ccc2ncc(C(=O)Nc3ccc(OC(F)(F)F)cc3)c(=O)n2c1, COc1ccc(NS(=O)(=O)c2cc(NC(=O)CC(=O)c3ccc([N+](=O)[O-])cc3)ccc2C)cc1, CCCCNC(=O)Cn1c(SCc2cccc(Cl)c2)nc2ccncc21, COc1ccc(CCC(=O)NCCc2csc(-c3ccc(Cl)cc3)n2)cc1, COc1ccc(-c2nc3nc(C)cc(C)n3c2Nc2c(C)cccc2C)cc1, COc1ccc(-c2nc(S(=O)(=O)c3ccccc3)c(N3CCCCC3)o2)cc1, Cc1ccccc1C(=O)Nc1sc2c(c1C(=O)N1CCC(C)CC1)CCCC2, CCC(=O)Nc1nnc(S(=O)(=O)N(CC(C)C)c2ccccc2)s1, Cc1ccc(CCNC(=O)c2ccc3c(c2)N(Cc2cc(C)ccc2C)C(=O)c2ccccc2S3=O)cc1 (configuration not stated), O=S(=O)(Nc1ccc2nc(-c3cccc(Cl)c3)oc2c1)c1ccccc1, CC1CCCN(Cc2c(O)ccc3c(=O)c(Oc4ccc(C(C)(C)C)cc4)c(C(F)(F)F)oc23)C1 (configuration not stated), COc1ccc(C(=O)COC(=O)CCCC(=O)Nc2cc(C(F)(F)F)ccc2Cl)cc1, O=C(COc1ccccc1)OCc1cc(=O)n2nc(-c3cccs3)sc2n1, Cc1ccc(CNS(=O)(=O)c2ccc(-c3cc(C(F)(F)F)on3)s2)cc1, O=C(COC(=O)c1ccccc1OCCOc1ccccc1)Nc1cccc(Br)c1, O=C(CSc1nnc(-c2cccnc2)n1CCc1ccccc1)NCc1ccccc1, O=C(NCc1cccnc1)C(=O)NCC(c1cccnc1)N1CCN(c2ccccc2)CC1 (configuration not stated), Cc1ccccc1N(C(=O)CNC(=O)c1cccs1)C(C(=O)NC1CCCC1)c1ccncc1 (configuration not stated), N#Cc1cccc(CN2CCC(=O)N(CCO)CC2)c1, Cc1ccc(Cn2cnc3c(cnn3C(C)(C)C)c2=O)c(F)c1, O=C(c1noc2c1CCCC2)N1CCc2ccccc2C1, Cc1ccc(-c2nn(-c3cccc(F)c3)cc2CNCCc2ccncc2)o1, CN(CC(=O)Nc1ccccc1C(F)(F)F)C(=O)Cc1ccccc1F, CC(C)CNC(=S)NNC(=O)c1nn(C)cc1Cl, COc1ccc(-c2cn3c(n2)sc2cc(C(=O)Nc4ccccc4F)ccc23)cc1, Cc1ccc(-c2nc(=N)sn2Cc2ccccc2)cc1, COc1ccccc1N1CCN(C(=O)C2Cc3ccccc3CN2C(=O)c2ccco2)CC1 (configuration not stated), Cc1nnc(SCC(=O)NCc2cccs2)[nH]c1=O, COc1cccc(C(=O)CC(=O)C(=O)Nc2ccc([N+](=O)[O-])cc2C)c1, CCOC(=O)c1cnc2sccn2c1=O, COc1ccc(Cn2c(=O)n(-c3ccccc3C)c(=O)c3c4c(sc32)CN(C(C)=O)CC4)cc1, Cc1ccc(OCCn2c(CNc3ccccc3C)nc3ccccc32)cc1

Potency, active:
COCCNC(=O)Nc1ccc2nc(-c3ccco3)c(-c3ccco3)nc2c1 3.16 µM, O=C1/C(=C\c2cccnc2)CN(Cc2ccccc2)C/C1=C\c1cccnc1 50.1 µM, Cc1ccc(-c2c3c(=O)n(C)c(=O)n(C)c3cn2-n2cnnc2)cc1 50.1 µM, Cc1ccc(Cn2c(C)nc3c(c2=O)c2nc4ccccc4nc2n3Cc2ccco2)cc1 10 µM, N#C/C(=C/c1ccc(N2CCOCC2)o1)C(=O)N1CCOCC1 50.1 µM, O=C(/C=C/Sc1ncn[nH]1)c1ccc(Cl)cc1 0.447 µM, CCn1c(SC)nc(O)c(C(c2ccc(OC)c(O)c2)c2c(O)nc(SC)n(CC)c2=O)c1=O 50.1 µM, Cc1ccccc1C(CC(=O)c1cccs1)C(C#N)C#N (configuration not stated) 10 µM, C[C@@H](NC(=O)OC(C)(C)C)c1nnc(S(=O)(=O)Cc2ccccc2)o1 0.316 µM, CCCS(=O)(=O)c1ncc(Cl)c(C(=O)Nc2scc(-c3ccccc3)c2C(=O)OCC)n1 4.47 µM, NC(=O)CC[C@@H]1NC(=O)[C@H](CO)NC(=O)c2cc([N+](=O)[O-])cc(I)c2NCC[C@@H](C(N)=O)NC1=O 70.8 µM, COc1cc2[nH]c(=S)n(Cc3ccc(C)o3)c(=O)c2cc1OC 8.91 µM, Cc1ccc(C2C(C#N)C(C#N)N3CCCN23)cc1 (configuration not stated) 22.4 µM, COc1cccc2sc(N(CCCN(C)C)C(=O)CCS(=O)(=O)c3ccccc3)nc12 1.58 µM, CCOC(=O)c1c(NC(=O)CCl)sc(C(=O)N(CC)CC)c1C 31.6 µM, O=C(NC(=S)Nc1ccccc1C(=O)O)c1ccc(-c2ccc(Br)cc2)o1 44.7 µM, Cc1ccccc1CN1C[C@@H]2C[C@@H](c3cn(C)nc3-c3ccccc3)N3CCC[C@@]23C1=O 44.7 µM, COc1ccc(CCN2C(=O)CC(N3CCC(C(N)=O)CC3)C2=O)cc1OC (configuration not stated) 22.4 µM, COc1cc(NC(=O)c2noc3c2CSc2ccccc2-3)cc(OC)c1OC 14.1 µM, O=[N+]([O-])c1c(NCCO)cc(Sc2nc3ccccc3s2)c2nonc12 1.12 µM

Activity change, negative = inhibition, inactive:
COc1ccc(C2C(=O)N(C3CCCCCC3)CC(=O)N2CCc2ccc(Cl)cc2)cc1OC (configuration not stated) 23.7% [at 57.1 µM]

From PubChem BioAssay AID588453 (National Center for Advancing Translational Sciences (NCATS), 2011)
